ssDAF-12 act: S. stercoralis DAF-12 nuclear receptor activators, primary screen, cell-based, luminescence, HEK293, GRIP1 co-expression, lit1-tk-luc; Nuclear hormone receptor DAF-12 (Strongyloides stercoralis); HEK293 ssDAF-12/GRIP1 lit1-tk-luc reporter; % of 3 µM dafachronic acid response; activation, % at 6.8 µM; hit rate 1% among 370,000;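 active = activation above the mean over all tested compounds plus 3 SD, cut at about 0.9% in these data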;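 note: 0% = DMSO-only wells and 100% = 3 µM delta7-dafachronic acid wells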
DAX1 inh-1: DAX1 (NR0B1) inhibitors on StAR promoter, primary screen, cell-based, luminescence, SF-1 (NR5A1), full-length DAX-1 | HEK293T StAR-luciferase reporter, SF-1/DAX-1 repression relief | inhibition, % at 6.8 µM | hit rate 1.1% among 370,000 | AID 652010, 2013;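 active = inhibition above the mean over all tested compounds plus 3 SD, cut at about 3.6% in these data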;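 note: 0% = DAX-1 cells with DMSO and 100% = cells lacking DAX-1 with DMSO; higher inhibition means more luminescence from relief of DAX-1 repression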
DAX1 inh-2: DAX1 (NR0B1) inhibitors, primary screen, cell-based, HEK293, Gal4-DAX1, luciferase luminescence | Nuclear receptor subfamily 0 group B member 1 (Homo sapiens), P51843 | HEK293 Gal4-DAX1 luciferase reporter | inhibition, % at 6.75 µM | hit rate 0.99% among 340,000;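 active = inhibition above the mean over all tested compounds plus 3 SD, cut at about 4.2% in these data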;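 note: 0% = DAX1-transfected cells with DMSO and 100% = empty-vector control cells with DMSO; inhibition shows as a rise in luminescence from relieved DAX1 repression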
Target sequence (P51843 207-470 limits assumed): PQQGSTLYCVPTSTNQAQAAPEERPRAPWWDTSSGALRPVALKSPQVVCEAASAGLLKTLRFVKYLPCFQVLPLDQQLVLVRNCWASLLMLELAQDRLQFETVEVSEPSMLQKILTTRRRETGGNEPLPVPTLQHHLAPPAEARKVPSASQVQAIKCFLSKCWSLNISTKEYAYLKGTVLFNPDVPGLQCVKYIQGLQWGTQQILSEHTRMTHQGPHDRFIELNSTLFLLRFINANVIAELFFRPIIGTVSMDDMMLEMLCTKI
hcDAF12 agonist: H. contortus DAF-12 nuclear receptor activators, primary screen, cell-based, luminescence, HEK293, lit1-tk-luc reporter | HEK293 hcDAF-12 lit1-tk-luc reporter; 0% DMSO, 100% Δ7-dafachronic acid | activation, % at 6.8 µM | hit rate 1.4% among 370,000;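 active = activation above the mean of all tested compounds plus 3 SD, cut at about 5.5% in these data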;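 note: 100% = response to 3 µM Δ7-dafachronic acid high control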
hgDAF12 agonist: H. glycines DAF-12 receptor agonists, primary screen, cell-based, luminescence, HEK293, GAL4 fusion, UAS-luciferase | HEK293 GAL4-hgDAF12 UAS-luciferase reporter, agonist luminescence; normalized to butyrate control | Nuclear hormone receptor DAF-12 (Heterodera glycines), GAL4 fusion | activation, % at 6.8 µM | hit rate 1.8% among 370,000;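 active = activation above a cutoff set at the mean of all screened compounds plus 3 SD, cut at about 10% in these data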;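 note: 0% = DMSO wells and 100% = sodium butyrate wells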
Wee1 stabilizer: Wee1 degradation inhibitors, primary screen, cell-based, HeLa, Wee1K328M-luciferase, luminescence; Wee1-like protein kinase (Homo sapiens), P30291; HeLa Luc-Wee1K328M stability; 100% = proteasome inhibitor MG132 effect; reporter increase, % at 5 µM; hit rate 1.2% among 220,000; AID 1321, 2008;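 active = activation above the mean of all tested compounds plus 3 SD, set per screening run, cut at about 8.8% in these data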;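 note: cells exposed to compound for 20 h before luminescence read; 0% = DMSO alone and 100% = MG132 at 30 µM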
* hit, by the source's call; nt = no result shown. Most compounds without a hit are left out; they make up all but 4.6% or so of the library.

SMILES	ssDAF-12 act	DAX1 inh-1	DAX1 inh-2	hcDAF12 agonist	hgDAF12 agonist	Wee1 stabilizer
Cc1cc(C)cc(NC(=O)CN2CCC(NC(=O)Cc3ccccc3)CC2)c1	-2.0	0.3	1.8	-1.2	0.7	-0.5
O=C(CCCN1C(=O)/C(=C/c2ccccc2)SC1=S)NCCCn1ccnc1	-1.6	-0.4	-0.1	-4.6	-5.0	nt
N#Cc1ccsc1NC(=O)COC(=O)c1cc(Br)ccc1O	0.3	1.3	6.0*	3.9	1.0	-0.2
Cc1c(C)c2c(OCC(=O)NCc3ccncc3)cc3c(c2oc1=O)CCC(C)(C)O3	0.1	0.1	5.9*	0.4	1.0	nt
CC(C)c1ccc(/C=C2\SC(N3CCOCC3)=NC2=O)cc1	-1.4	-0.4	0.8	-1.5	0.7	9.2*
Cc1ccccc1NC(=O)c1cc(=O)c2ccccc2o1	-1.5	0.5	0.1	-0.4	1.4	3.4
O=[N+]([O-])c1ccc(/C=N/NC(=S)Nc2ccccc2C(F)(F)F)o1	-0.6	-1.2	4.2*	0.3	-0.8	3.1
O=C(NCCN1CCOCC1)c1ccc(CS(=O)(=O)c2c(Cl)cccc2Cl)o1	-1.1	0.2	7.2*	-2.3	-2.1	1.5
NS(=O)(=O)c1cccc(NC(=O)COC(=O)/C=C/c2nc3ccccc3s2)c1	-1.0	0.5	0.5	0.5	3.8	nt
COc1ccc(/C=C/C(=O)Nc2ccccc2C(=O)N2CCCC2)cc1	-1.6	1.0	0.1	0.1	0.0	1.4
CC(=O)Nc1ccc(NC(=O)CSc2nc3ccccc3o2)cc1	-0.4	0.4	-0.5	0.3	7.1	0.9
C/C(CCc1ccc2c(c1)OCO2)=N\NC(=O)c1ccccc1	2.5*	0.1	0.4	2.4	11.0*	-1.1
CCSc1nc2n(n1)C(c1cccc(F)c1)C1=C(CCCC1=O)N2 (centres undefined)	-0.4	-0.2	0.6	1.8	-1.1	0.3
Cc1cccnc1NC(N)=S	-0.9	-0.3	1.2	0.1	1.8	4.5
O=C(N/N=C/c1ccc(OC2CSC2)cc1)c1ccccc1	-0.2	4.2*	1.9	1.9	4.7	4.1
Nc1ncnc2c1ncn2[C@@H]1O[C@H](C(=O)N[C@H]2c3ccccc3C[C@H]2OC=O)[C@@H](O)[C@H]1O	-0.3	-1.2	nt	0.2	0.0	nt
CCC[C@H]1[C@@H](N(C)Cc2ccccc2)CC[C@@]23CCCN2C(=O)CCC[C@@H]13	-1.6	nt	nt	-1.3	-1.7	nt
Cc1ccc(C2=NN(CC(=O)NCc3cccs3)C(=O)CC2)cc1	-1.5	-0.8	5.4*	-1.1	-0.7	-1.1
CCNC(=O)C1(C)CCN(C(=O)c2cccc(Cl)c2)C1 (centres undefined)	-1.0	0.5	nt	-0.7	-2.8	nt
CC(=O)Nc1ccc(NC(=O)CCCc2ccccc2)cc1	nt	nt	-0.8	nt	nt	nt
O=C(CN1CCOc2ccccc21)NC1CCCCCCC1	0.8	-0.3	4.8*	5.8*	-0.7	-2.2
O=C(CCc1nc2ccccc2c(=O)[nH]1)N1CCN(c2ccccc2Cl)CC1	-1.3	-0.7	1.1	-0.3	0.3	nt
O=C(NN=C1CCN(Cc2ccccc2)CC1)c1ccccc1	-0.2	0.6	2.0	1.9	11.3*	-2.7
CCCCN(C)CCNC(=O)c1cc2c(-c3cccc(OC)c3)nn(C)c2s1	0.0	1.3	1.1	1.8	7.2	nt
Cn1cccc1Cc1nnc(SCC(=O)N2CCOCC2)n1-c1ccc(F)cc1	-0.6	-1.0	4.2*	-2.5	0.3	-2.1
N#Cc1c(SCC(=O)Nc2ccccc2)nsc1SCC(=O)Nc1ccccc1	23.3*	0.5	2.1	1.6	3.1	2.3
O=C1NCCN1C(=O)C12CC3CC(CC(C3)C1)C2	-1.3	-0.1	-0.5	-0.5	-2.2	9.1*
COC(=O)C(C)(C)c1cccnc1C#N	-0.8	-0.4	-0.3	-0.4	0.1	nt
Clc1ccc(-c2nnc(-c3ccccc3)nc2-c2c[nH]c3ccccc23)cc1	1.6*	0.0	0.6	4.3	6.0	-2.4

Screening data: PubChem BioAssay, The Scripps Research Institute Molecular Screening Center
